Drawing on PubChem BioAssay AID2116 (The Scripps Research Institute Molecular Screening Center, 2009), this text covers current density and outcome for five compounds.

Active and inactive are the calls of the source. No rule for the calls is given here.

The target in the experiment is Mucolipin-3 (Homo sapiens) (UniProt Q8TDD5). Briefly: activators of mucolipin-3 and mucolipin-2 – cell-based, patch clamp, Fura-2 profiling panel (AID 2116). Particulars: HEK293 cells expressing TRPML3-YFP, TRPML3 Patch Clamp Assay; patch clamp current at -80 mV.
Chain of Mucolipin-3 (Homo sapiens) (Q8TDD5 whole entry, looked up): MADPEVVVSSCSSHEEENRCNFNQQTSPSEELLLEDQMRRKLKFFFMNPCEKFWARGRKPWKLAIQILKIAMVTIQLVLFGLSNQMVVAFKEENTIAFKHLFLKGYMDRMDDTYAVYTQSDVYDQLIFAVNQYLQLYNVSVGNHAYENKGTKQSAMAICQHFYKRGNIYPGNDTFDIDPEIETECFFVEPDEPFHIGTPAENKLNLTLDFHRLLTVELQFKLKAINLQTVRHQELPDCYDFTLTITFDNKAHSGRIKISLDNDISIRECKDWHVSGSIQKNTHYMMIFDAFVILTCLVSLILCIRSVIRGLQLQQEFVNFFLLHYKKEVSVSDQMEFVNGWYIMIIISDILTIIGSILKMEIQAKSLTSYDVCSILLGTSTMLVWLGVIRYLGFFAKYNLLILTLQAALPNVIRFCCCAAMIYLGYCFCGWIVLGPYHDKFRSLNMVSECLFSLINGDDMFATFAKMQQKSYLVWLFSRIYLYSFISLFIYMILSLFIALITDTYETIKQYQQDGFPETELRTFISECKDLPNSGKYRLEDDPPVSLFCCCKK
For `Cc1ccc(N2CCN(S(=O)(=O)N3CCCCC3)CC2)c(C)c1`, the current density is -0.42 nA/pF and the outcome was “active; no effect on six other TRP channels”.

Regarding `O=S(=O)(NC1CCCCC1N1CCOCC1)c1ccc(Cl)cc1` (stereo not given), the current density was -0.55 nA/pF and the outcome is “active; no effect on six other TRP channels”.

With `O=S(=O)(Nc1ccccc1N1CCOCC1)c1ccc(Cl)s1`, the current density is -0.37 nA/pF and the outcome was “active; no effect on six other TRP channels”.

As for `O=S(=O)(Nc1ccccc1N1CCCCC1)c1ccc(Cl)s1`, the outcome was “active; no effect on six other TRP channels” and the current density is -0.24 nA/pF.

As to `Cc1ccc(S(=O)(=O)Nc2ccccc2-c2ccccc2)cc1`, the outcome was “active; no effect on six other TRP channels” and the current density was -0.02 nA/pF.
